Test [1] can be described thus: S16 Schwann cell viability assay (CellTiter-Glo assay) (AID 624031).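 Also: native untransfected S16 rat Schwann cells; cellular ATP luminescence as a viability measure; plate controls were DMSO-treated cells for no effect and cell-free wells for full effect; nearly all actives have a fitted effect of over 70% in size.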 Summed up: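 Cells were seeded at 500-750 per well in phenol red-free DMEM with 10% FBS and left overnight. Compounds or DMSO were pinned in, incubation ran 24 h at 37 °C/5% CO2, then CellTiter-Glo reagent was added and luminescence measured.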
Test [2] in a line: qHTS of Trypanosoma Brucei Inhibitors: LOPAC Validation (AID 624147). Also: 0% is about no effect. Put shortly: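 Quantitative HTS: titrated library compounds versus trypanosomal pyruvate kinase in TEA buffer (pH 7.2) containing KCl, MgCl2, BSA and Tween-20. Reactions were initiated with ADP, 130 uM final. Kinase-Glo Plus luminescence was read after 45 min at RT.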
For orientation: qHTS replaces the single test concentration by a dilution series.

The target of test [3] is Glucagon-like peptide 1 receptor (Homo sapiens) (UniProt P43220). The test can be described thus: qHTS of GLP-1 Receptor Agonists: LOPAC Validation (AID 624148).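 Also: luminescence from a luciferase reporter switched on by cAMP; 0% is about no effect; higher luminescence signal means agonism.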 Put shortly: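 Agonism scored as increased luciferase luminescence driven by cAMP in HEK293 clones carrying GLP-1R. Cells settled 12 hours, received compound for 4-6 hr at 37 deg C, 5% CO2, and were read after 12 min detection reagent at RT.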

The nature of test [4]: qHTS of Nrf2 Activators: LOPAC Validation (AID 624149). Also: 0% is about no effect. Put shortly: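 Luminescence read-out of ARE-luciferase activation: AREc32_Fluc cells treated with compounds for 24 hr at 37 deg C, then lysed with Steady-Glo for 30 min at room temperature before reading.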
Test [5] is described as follows: HTS Assay for Allosteric Antagonists of the Human D2 Dopamine Receptor: Hit Validation in HTRF (AID 624455).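 Also: stable D1 dopamine receptor cell line scored for blocking the D1 response; % is scaled to controls: 0 for no effect and ±100 for the full control effect.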 Put shortly:
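First, antagonism was screened by calcium flux in a force-coupled, inducible Hek293 Trex D2 line challenged with EC80 dopamine. Hits then went into an HTRF assay in cells stably expressing D1, testing inhibition of the D1 response.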
Background: Time-resolved FRET reads energy transfer from a long-lived donor to a nearby acceptor.

The nature of test [6]: qHTS assay for small molecule activators of the nuclear factor-kappa B (NF-kB) signaling pathway (AID 651749; active = well fitted activation curve with a large enough effect in the signal ratio; the % refers to the signal ratio; also: % of control where 0% means no effect). The note with it: NF-kB-bla ME-180 cells, beta-lactamase FRET ratio, 16 h; stronger effect = higher value. Summed up:
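Readout: beta-lactamase reporter driven by an NF-kB response element, detected fluorescently as loss of FRET. Cells were the ME-180 line, treated 16 hr at 37C with pin-transferred compound.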

Test [7] is described as follows: S16 Schwann cell PMP22 intronic element firefly luciferase assay (AID 624032). Also: nearly all actives have a fitted effect of over 30% in size. Also: potency is read from the fitted curve at half-maximal effect. Summed up:
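Luciferase reporter of PMP22 intronic-element expression in stably transfected S16 rat Schwann cells, read by ONE-Glo luminescence after 24 h compound exposure at 37 C. Activity scaled between DMSO (0%) and positive-control PTC124; concentration-effect curves quality-classified.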

The nature of test [8]: S16 Schwann cell PMP22 intronic element beta-lactamase assay (AID 624044; calls by dose curve; also: nearly all actives have a fitted effect of over 15% in size; also: potency is read from the fitted curve at half-maximal effect). Summed up:
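Rat S16 Schwann cells with beta-Lac driven by a PMP22 intronic element, compound-treated 24 h at 37 °C. LiveBLAzer FRET B/G read: 460 nm normalized to potassium clavulanate vs DMSO; 535 nm FRET as viability; concentration-effect curves classified.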

A short description of test [9]: qHTS assay for small molecule activators of the p53 signaling pathway (AID 651743; active = well fitted activation curve with a large enough effect in the signal ratio, not every such curve was filed as active; the % refers to the signal ratio; also: potency is read from the fitted curve at half-maximal effect; as to activation: % of control where 0% means no effect). The settings on record: HCT-116 p53RE-bla, beta-lactamase FRET ratio, 16 h; activation: stronger effect = higher value. Put shortly: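 Read-out is fluorescence intensity from the LiveBLAzer B/G FRET substrate, added for 2 hours at room temperature after HCT-116 p53RE-bla cells had been incubated with compounds for 16 hours at 37 C.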

Test [10] is described as follows: qHTS assay for small molecule agonists of the antioxidant response element (ARE) signaling pathway (AID 651741; active = well fitted activation curve with a large enough effect in the signal ratio; the % refers to the signal ratio; also: potency is read from the fitted curve at half-maximal effect; as to activation: % of control where 0% means no effect). Summed up:
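Quantitative HTS in HepG2 cells stably expressing an ARE-beta-lactamase reporter; 16 h compound exposure at 37 C, followed by 2 h room-temperature incubation with LiveBLAzer B/G FRET substrate and fluorescence measurement.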

The nature of test [11]: qHTS assay for small molecule disruptors of the mitochondrial membrane potential - 1 hr assay (AID 651754; calls by dose curve; also: % is scaled to controls: 0 for no effect and ±100 for the full control effect; nearly all actives have a fitted effect of over 35% in size). Put shortly: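 HepG2, 2,000 cells/well, overnight attachment; cpd or DMSO 1 hr, 37C/5% CO2; Mito-MPS dye 30 min, 37C; fluorescence monomer (490/535) and aggregate (540/590).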
Test [12] can be described thus: qHTS assay for small molecule disruptors of the mitochondrial membrane potential - 5 hr assay (AID 651755; calls by dose curve; also: % is scaled to controls: 0 for no effect and ±100 for the full control effect; nearly all actives have a fitted effect of over 40% in size). Put shortly: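 HepG2, 2,000 cells/well, overnight attach; cpd or DMSO 5 hr, 37C/5% CO2; Mito-MPS 30 min 37C; fluor 490/535 + 540/590 nm.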
Test [13] deals with Tumor necrosis factor (Homo sapiens) (UniProt P01375). As to the kind of experiment: qHTS assay to identify small molecules that stimulate Tumor Necrosis Factor-alpha (TNF-alpha) secretion (AID 651757; active = well fitted curve in the direction sought with a large enough effect in the signal ratio; the % refers to the signal ratio; also: 0% is about no effect). Summed up:
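Read-out is HTRF, a TR-FRET sandwich of cryptate- and XL665-labeled anti-TNF-alpha antibodies detecting cytokine secreted by THP-1 cells. Cells had been incubated with test compounds at 37 C for 17 hrs beforehand.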

Test [14] is described as follows: qHTS Assay for Identification of Small Molecule Antagonists for NFkB Signaling Pathway. (AID 624479; calls by dose curve;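 also: pathway stimulated with TNF alpha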; also: potency is read from the fitted curve at half-maximal effect).
Test [15] in a line: Cell Proliferation Assay against the TMD8 Cell Line (AID 651645).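 Also: cells exposed to compound for 48 h before reading.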 The settings on record: TMD8 DLBCL cell line proliferation/viability; at 46.1 µM (top of the series). Put shortly: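 Viability by CellTiter-Glo after 48 h compound exposure of 500 log-phase TMD8 cells per well (RPMI, 5% FBS). Percent activity scaled between DMSO (100%) and 9.2 uM final bortezomib (0%).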
The nature of test [16]: Cell Proliferation Assay against the HBL1 Cell Line (AID 651646).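 Also: cells exposed to compound for 48 h before reading.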 The note with it: HBL1 DLBCL cells; at 46.1 µM (top of the series). Put shortly:
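Luminescent ATP read-out (CellTiter-Glo) after 48 h compound exposure of HBL1 cells at 37 °C; percent activity was scaled between DMSO as 100% and 9.2 uM bortezomib (final) as 0%.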

Test [17] in a line: Cytotoxicity counterscreen for NFkB agonists and antagonists (AID 624476).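 Also: cells exposed to compound for 48 hours.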 Also: potency is read from the fitted curve at half-maximal effect. For orientation: The purpose of a counterscreen is to sort out artefacts and off-target activity.
The nature of test [18]: qHTS Assay for Identification of Small Molecule Agonists for NFkB Signaling Pathway. (AID 624478).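 Also: compounds tested together with TNF alpha at its EC50 of 10 pM; 0% is about no effect.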 Put shortly:
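ME-180 cervical carcinoma, stable NFkB-RE beta-lactamase reporter; 1000 cells/well, overnight attachment; cpd + TNF alpha 10 pM final, 5 h 37 C; LiveBLAzer 2 h RT; FRET 460/530 nm, ex 405 nm.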

A short description of test [19]: Cell Proliferation Assay against the TMD8 Cell Line (Caspase readout at 8 hrs) (AID 651713). Also: potency is read from the fitted curve at half-maximal effect. Put shortly:
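Seed log-phase TMD8 cells, add compound by pin tool, incubate 8 h at 37C under 5% CO2, equilibrate to room temperature, add Caspase-Glo, wait 15 min, read luminescence; percent activity uses DMSO and 9.2 uM bortezomib controls.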

Test [20] can be described thus: Cell Proliferation Assay against the TMD8 Cell Line (Caspase readout at 16 hrs) (AID 651712). Summed up:
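Apoptotic response of TMD8 cells was judged from caspase 3/7 activation following a 16 hour compound incubation at 37 °C. Luminescent signal was converted to percent activity, with DMSO set as 0% and 9.2 uM final bortezomib as 100%.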

The structures appear in SMILES notation. “And” between values parts separate entries of the source, which are not always exact repeats. Equal values may be shown once. Records with an inconclusive call do not appear. The source made the active and inactive calls. Unless noted, calls follow the shape of the dose curve; as a rule, active = well fitted curve in the direction sought with a large enough effect; inconclusive = small, poorly fitted or top-dose-only effect, or another doubt; inactive = no such curve, though single readings can be large; an effect the other way counts as inactive or inconclusive.

From PubChem BioAssay (NCATS) come the findings set out here.

Sequence of Glucagon-like peptide 1 receptor (Homo sapiens) (P43220 whole entry, looked up): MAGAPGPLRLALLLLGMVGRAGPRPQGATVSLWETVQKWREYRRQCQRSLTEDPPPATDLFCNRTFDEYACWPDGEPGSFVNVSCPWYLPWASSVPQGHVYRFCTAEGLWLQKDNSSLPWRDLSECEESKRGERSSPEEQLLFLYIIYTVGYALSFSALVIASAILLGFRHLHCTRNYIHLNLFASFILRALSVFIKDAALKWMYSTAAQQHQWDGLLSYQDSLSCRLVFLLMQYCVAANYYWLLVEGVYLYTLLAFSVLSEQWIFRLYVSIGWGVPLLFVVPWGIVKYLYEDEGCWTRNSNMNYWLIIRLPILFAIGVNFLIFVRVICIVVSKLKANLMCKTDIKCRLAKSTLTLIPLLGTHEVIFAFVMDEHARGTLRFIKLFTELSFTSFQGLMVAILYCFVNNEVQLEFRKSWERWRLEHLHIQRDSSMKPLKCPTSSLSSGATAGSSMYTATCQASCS
Sequence of Tumor necrosis factor (Homo sapiens) (P01375 whole entry, looked up): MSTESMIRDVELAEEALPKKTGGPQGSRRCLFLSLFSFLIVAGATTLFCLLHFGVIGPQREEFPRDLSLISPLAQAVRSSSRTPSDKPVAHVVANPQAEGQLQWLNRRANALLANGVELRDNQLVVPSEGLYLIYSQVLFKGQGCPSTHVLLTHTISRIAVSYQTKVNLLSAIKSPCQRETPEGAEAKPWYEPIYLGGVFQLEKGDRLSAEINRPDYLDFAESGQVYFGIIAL

Take `C=C(C)[C@H]1Cc2c(ccc3c2O[C@@H]2COc4cc(OC)c(OC)cc4[C@@H]2C3=O)O1`: the Potency result in test [1] and in [5] was “inactive” throughout. The result in test [2], in [3] and in [4] was inactive. Moreover, in [6], the activation is 7.78% (inactive).
With `CCCSc1ccc2nc(NC(=O)OC)[nH]c2c1`, the Potency entry in test [7] was “inactive”. For the same compound, the Potency in test [8] is 1.07 µM (active).
Regarding `CC(C)(C)CC(C)(C)c1ccc(O)cc1`, the Potency entry in test [1], in test [7] and in [8] was “inactive” throughout. Moreover, the activation in [9] was 1.12% (inactive).
Consider `CCCN1CCC[C@@H]2Cc3[nH]ncc3C[C@H]21`, for which the Potency entry in test [1] and in test [7] was “inactive” throughout. Further, the outcome in test [2], in [3] and in [4] was inactive.
Turning to `NN=C(N)N`, the Potency entry in test [1], in [7] and in test [5] was “inactive” each time. For the same compound, the compound was classed as inactive in [2], in [3] and in test [4].
In the case of `OCCOc1ccccc1`, the Potency result in test [7], in test [10], in test [11] and in test [12] was “inactive” each time. In addition, the activation in test [9] is -4.8% (inactive) and -3.64% (inactive). The result in [13] was inactive.
Turning to `CC(COc1ccccc1)N(CCCl)Cc1ccccc1` (stereo unspecified), the Potency is 0.114 µM (active) in [7]; 48.6 µM (active) and 42.2 µM (active) in test [10].
Regarding `Cc1c(OCC(F)(F)F)ccnc1CS(=O)c1nc2ccccc2[nH]1` (stereo unspecified), the Potency entry in test [7] is “inactive”.
For the compound `CNCCC(Oc1ccc(C(F)(F)F)cc1)c1ccccc1` (stereo unspecified), the Potency result in [7] was “inactive”.
Regarding `CC(=O)Nc1nnc(S(N)(=O)=O)s1`, in test [7], the Potency result is “inactive”.
For `O=c1c(O)c(-c2ccc(O)c(O)c2)oc2cc(O)cc(O)c12`, the Potency in [14] is 14.9 µM (active). In test [15], the viability (% of control) came out at 46.1%. Also, the viability, percent of control in [16] stood at 56.5%.
`O=c1[nH]cc(F)c(=O)[nH]1`: the Potency was 5.62 µM (active) in [8] and 3.98 µM (active) in test [9].
Turning to `O=C(O)C(=O)c1cn(Cc2ccccc2)c2ccc(-c3ccc(OC(F)(F)F)cc3)cc12`, the values for the Potency in test [17] and in test [14] were 18.7 µM (active) and 16.8 µM (active), respectively. In addition, the result in test [18] was inactive. The viability (% of control) in test [15] amounted to 75.1%. Also, in test [16], the viability, percent of control amounted to 68.4%. Besides, the Potency result in [19] is “inactive”.
Consider `C[C@H]1O[C@@H](O[C@H]2[C@@H](O)C[C@H](O[C@H]3[C@@H](O)C[C@H](O[C@H]4CC[C@@]5(C)[C@H](CC[C@@H]6[C@@H]5CC[C@]5(C)[C@@H](C7=CC(=O)OC7)CC[C@]65O)C4)O[C@@H]3C)O[C@@H]2C)C[C@H](O)[C@@H]1O`, for which the results for the activation in test [9] and in [6] were -10.8% (inactive) and -1.01% (inactive), respectively.
With `COC[C@H]1OC(=O)c2coc3c2[C@@]1(C)C1=C(C3=O)C2CCC(=O)[C@@]2(C)C[C@H]1OC(C)=O` (stereo partly specified), the outcome in test [2], in [3], in [4] and in test [18] was inactive. Moreover, in [5], the Potency entry is “inactive”. Besides, the Potency in test [14] is 13.3 µM (active); in test [19], 23.5 µM (active). In addition, in test [15], the viability (% of control) was 17.1%. Besides, the viability, percent of control in test [16] is 61.7%.
`CC1=C2C[C@@H]3[C@@H](CC=C4C[C@@H](O)CC[C@@]43C)[C@@H]2CC[C@]12O[C@H]1C[C@H](C)CN[C@H]1[C@H]2C`: in test [17], the Potency entry is “inactive”. Besides, in test [18], the call was inactive. In addition, the viability (% of control) in test [15] is 62.9%. Moreover, the viability, percent of control in test [16] came out at 69.1%.
Turning to `CC(O)(CS(=O)(=O)c1ccc(F)cc1)C(=O)Nc1ccc(C#N)c(C(F)(F)F)c1` (stereo unspecified), the compound was called inactive in test [2], in [3], in test [4] and in [18]. Also, the Potency result in [5], in test [17], in test [14], in [20] and in [19] was “inactive” each time. The viability (% of control) in test [15] stood at 109%. In test [16], the viability, percent of control was 95.3%.
